Inconclusive results are not listed. A call without a number means that no potency is given here. The source made the active and inactive calls. The call rests on the fitted dose curve; in most records, active means well fitted inhibition curve with a large enough effect; inconclusive means small, poorly fitted or top-dose-only effect; inactive means flat fitted curve, though single readings scatter.
What was measured:
Experiment in all cases: qHTS profiling for inhibitors of Plasmodium falciparum proliferation (AID 504749); further: nearly all actives have a fitted effect of over 60% in size
Conditions in all cases: P. falciparum in erythrocytes, SYBR Green DNA, 72 h; series mostly up to 28.7 µM
[1] = test system: CP260
Outline: (§1)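 Parasite proliferation within erythrocytes, 72 h exposure. Endpoint: SYBR Green I fluorescence after overnight lysis at room temperature. Controls: 0.29 uM artemisinin, DMSO.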

[2] = test system: CP262
Outline: as §1

[3] = test system: CP265
Outline: as §1

[4] = test system: CP266
Outline: as §1

[5] = test system: CP268
Outline: as §1

[6] = test system: CP269
Outline: as §1

[7] = test system: CP286
Outline: as §1

[8] = test system: CP291
Outline: as §1

[9] = test system: CP297
Outline: as §1

[10] = test system: CP305
Outline: as §1
Potency means the concentration at half of the fitted maximal effect.

Structure (SMILES)	Potency [1]	Potency [2]	Potency [3]	Potency [4]	Potency [5]	Potency [6]	Potency [7]	Potency [8]	Potency [9]	Potency [10]
O=C(O)CCC/C=C\C[C@@H]1[C@@H](/C=C/[C@@H](O)COc2cccc(Cl)c2)[C@H](O)C[C@@H]1O	inactive	inactive	inactive	inactive	inactive	inactive	inactive	inactive	inactive	inactive
CC(C)=CCC/C(C)=C/CC/C(C)=C/CC/C=C(\C)CC/C=C(\C)CCC=C(C)C	inactive	inactive	inactive	inactive	inactive	inactive	inactive	inactive	inactive	inactive
CCSc1ccc2c(c1)N(CCCN1CCN(C)CC1)c1ccccc1S2	inactive	inactive	inactive	inactive	inactive	inactive	inactive	inactive	inactive	inactive
C=CC(=O)O	inactive	inactive	inactive	inactive	inactive	inactive	inactive	inactive	inactive	inactive
CC(C)(C)CC(C)(C)c1cc(Cc2cc(C(C)(C)CC(C)(C)C)cc(-n3nc4ccccc4n3)c2O)c(O)c(-n2nc3ccccc3n2)c1	inactive	inactive	inactive	inactive	inactive	inactive	inactive	inactive	inactive	inactive
OC[C@H]1O[C@@](CO)(O[C@H]2O[C@H](CO)[C@@H](O)[C@H](O)[C@H]2O)[C@@H](O)[C@@H]1O	inactive	inactive	inactive	inactive	inactive	inactive	inactive	inactive	inactive	inactive
OC/C=C/c1ccccc1	inactive	inactive	inactive	inactive	inactive	inactive	inactive	inactive	inactive	inactive
CC(C)[C@@H](N)C(=O)O	inactive	inactive	inactive	inactive	inactive	inactive	inactive	inactive	inactive	inactive
C=CCN1CCCC1CNC(=O)c1cc(S(N)(=O)=O)cc(OC)c1OC (configuration not stated)	inactive	inactive	inactive	inactive	inactive	inactive	inactive	inactive	inactive	inactive
CC(=O)Oc1cccc2c1C(=O)c1c(OC(C)=O)cc(C(=O)O)cc1C2=O	inactive	inactive	inactive	inactive	inactive	inactive	inactive	inactive	inactive	inactive
C=CCOc1ccc(CC(=O)O)cc1Cl	inactive	inactive	inactive	inactive	inactive	inactive	inactive	inactive	inactive	inactive
FCOC(C(F)(F)F)C(F)(F)F	inactive	inactive	inactive	inactive	inactive	inactive	inactive	inactive	inactive	inactive
O=C(OC1C[C@@H]2CC3C[C@H](C1)N2CC3=O)c1c[nH]c2ccccc12 (some centres not stated)	inactive	inactive	inactive	inactive	inactive	inactive	inactive	inactive	inactive	
CCOC(=O)C1=C(COCCN)NC(C)=C(C(=O)OC)C1c1ccccc1Cl (configuration not stated)	inactive	inactive	inactive	inactive	inactive	inactive	inactive	inactive	inactive	inactive
O=C(O)COc1ccccc1/C=N/NC(=O)c1ccncc1	inactive	inactive	inactive	inactive	inactive	inactive	inactive	inactive	inactive	inactive
CC1(C)S[C@@H]2[C@H](NC(=O)C3(N)CCCCC3)C(=O)N2[C@H]1C(=O)O	inactive	inactive	inactive	inactive	inactive	inactive	inactive	inactive	inactive	inactive
Cc1cc(=O)c(C(=O)N[C@@H](C(=O)N[C@@H]2C(=O)N3C(C(=O)O)=C(CSc4nnnn4C)CS[C@H]23)c2ccc(O)cc2)c[nH]1	inactive	inactive	inactive	inactive	inactive	inactive	inactive	inactive	inactive	inactive
CC12CCC(C1)C(C)(C)C2=O (configuration not stated)	inactive	inactive	inactive	inactive	inactive	inactive	inactive	inactive	inactive	inactive
CCOc1ccc(S(=O)(=O)O)c2cccnc12	inactive	inactive	inactive	inactive	inactive	inactive	inactive	inactive	inactive	inactive
CCOc1ccc(NC(=S)Nc2ccc(OCC)cc2)cc1	inactive	inactive	inactive	inactive	inactive	inactive	inactive	inactive	inactive	inactive
COC(=O)[C@@H](N)CS	inactive	inactive	inactive	inactive	inactive	inactive	inactive	inactive	inactive	inactive
CCCCCCCCCCCCCCCCCC(=O)OC[C@@H](O)[C@H]1OC[C@H](O)[C@H]1O	inactive	inactive	inactive	inactive	inactive	inactive	inactive	inactive	inactive	inactive
c1ccc(-n2cnnn2)cc1	inactive	inactive	inactive	inactive	inactive	inactive	inactive	inactive	inactive	inactive

Structure (SMILES)	Potency [1]	Potency [2]	Potency [3]	Potency [4]	Potency [5]	Potency [6]	Potency [7]	Potency [8]	Potency [9]	Potency [10]
C=CC(C)(O)CC/C=C(\C)CCC=C(C)C (configuration not stated)	inactive	inactive	inactive	inactive	inactive	inactive	inactive	inactive	inactive	inactive
CCN(CC)CCC(=O)N1c2ccccc2Sc2ccc(Cl)cc21	8910 nM (active)									
O=C1CCC(c2ccccc2)(C2CCN(Cc3ccccc3)CC2)C(=O)N1 (configuration not stated)	inactive	inactive	inactive	inactive	inactive	inactive	inactive	inactive		
CC(C)CCC[C@@H](C)[C@H]1CC[C@H]2[C@@H]3CC[C@@H]4C[C@H](O)CC[C@]4(C)[C@H]3CC[C@]12C	inactive	inactive	inactive	inactive	inactive	inactive	inactive	inactive	inactive	inactive
CCN(CC)CCOC(=O)c1cccnc1	inactive	inactive	inactive	inactive	inactive	inactive	inactive	inactive	inactive	inactive
NC(=O)C1c2ccccc2CCc2ccccc21	inactive	inactive	inactive	inactive	inactive	inactive	inactive	inactive	inactive	inactive
CC(=O)[C@H]1CC[C@H]2[C@@H]3C=CC4=CC(=O)CC[C@@]4(C)[C@H]3CC[C@]12C	inactive	inactive	inactive	inactive	inactive	inactive	inactive	inactive	inactive	inactive
O=C(O)CCC(=O)c1ccc(-c2ccccc2)cc1	inactive	inactive	inactive	inactive	inactive	inactive	inactive	inactive	inactive	inactive
CCCCCc1ccc(C)cc1O	inactive	inactive	inactive	inactive	inactive	inactive	inactive	inactive	inactive	inactive
CC1CC(OC(=O)C(O)c2ccccc2)CC(C)(C)C1 (configuration not stated)	inactive	inactive	inactive	inactive	inactive	inactive	inactive	inactive	inactive	inactive
O=P(O)(O)O	inactive	inactive	inactive	inactive	inactive	inactive	inactive	inactive	inactive	inactive
CC1CC(O)CC(C)(C)C1 (configuration not stated)	inactive	inactive	inactive	inactive	inactive	inactive	inactive	inactive	inactive	inactive
CN1C(=O)OC(C)(C)C1=O	inactive	inactive	inactive	inactive	inactive	inactive	inactive	inactive	inactive	inactive
C=CC[C@@H]1/C=C(\C)C[C@H](C)C[C@H](OC)[C@H]2O[C@@](O)(C(=O)C(=O)N3CCCC[C@H]3C(=O)O[C@H](/C(C)=C/[C@@H]3CC[C@@H](O)[C@H](OC)C3)[C@H](C)[C@@H](O)CC1=O)[C@H](C)C[C@@H]2OC	794 nM (active)	4260 nM (active)	631 nM (active)	8490 nM (active)	849 nM (active)	3790 nM (active)	1000 nM (active)	6750 nM (active)	1900 nM (active)	
O=C(O)c1ccc(NC(=O)[C@H](Cc2ccc(O)cc2)NC(=O)c2ccccc2)cc1	inactive	inactive	inactive	inactive	inactive	inactive	inactive	inactive	inactive	inactive
CC(C)(C)CC(C)(C)c1ccc(OCCO)cc1	inactive	inactive	inactive	inactive	inactive	inactive	inactive	inactive	inactive	inactive
COc1ccc(C(=O)c2ccc(C)cc2)c(O)c1	inactive	inactive	inactive	inactive	inactive	inactive	inactive	inactive	inactive	inactive
CCCc1nc(C(C)(C)O)c(C(=O)OCc2oc(=O)oc2C)n1Cc1ccc(-c2ccccc2-c2nn[nH]n2)cc1	inactive	inactive	inactive	inactive	inactive	inactive	inactive	inactive	inactive	inactive
CCOC(=S)SSC(=S)OCC	inactive	inactive	inactive	inactive	inactive	inactive	inactive	inactive	inactive	inactive
CN(C)c1ccc(C(=C2C=CC(=[N+](C)C)C=C2)c2c(O)c(S(=O)(=O)[O-])cc3cc(S(=O)(=O)O)ccc23)cc1	inactive	inactive	inactive	inactive	inactive	inactive	inactive	inactive	inactive	inactive
Nc1nc(=O)n([C@@H]2CS[C@H](CO)O2)cc1F	inactive	inactive	inactive	inactive	inactive	inactive	inactive	inactive	inactive	inactive
CC1C(=O)CC2C3(C)CCC2(C(C)C(=O)O)C(=O)C13 (configuration not stated)	inactive	inactive	inactive	inactive	inactive	inactive	inactive	inactive	inactive	inactive
NC(=O)[C@@H]1CCCN1C(=O)[C@H](Cc1cnc[nH]1)NC(=O)[C@@H]1CCC(=O)N1	inactive	inactive	inactive	inactive	inactive	inactive	inactive	inactive	inactive	inactive

Reference: PubChem BioAssay (NCATS)
